Assay results from PubChem BioAssay (NCATS).
Results filed as inconclusive are left out. Where a call stands in place of a potency, no number is given. Calls of active or inactive are those of the source. Unless noted, the call rests on the fitted dose curve; in most records, active means well fitted curve in the direction sought with a large enough effect; inconclusive means small, poorly fitted or top-dose-only effect, or another doubt; inactive means no such curve, though single readings can be large; an effect the other way counts as inactive or inconclusive.

What was measured:
[1] = qHTS profiling of the MIPE4 collection as inhibitors of Plasmodium falciparum (DD2) proliferation (Rep 2) (AID 743346; call rule not given here); conditions: P. falciparum Dd2 in erythrocytes, SYBR Green DNA, 72 h; at 28.5 µM unless noted
Method in brief: (§1)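 Parasite DNA was quantified by SYBR Green I fluorescence (ex 485, em 535 nm) after overnight lysis in saponin/Triton buffer at room temperature. Cultures at 0.3% parasitemia and 2.5% hematocrit were first exposed to compound for 72 h at 37 C; signals were normalised to artemisinin (0.29 uM) and vehicle wells.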

[2] = qHTS profiling of the MIPE4 collection as inhibitors of Plasmodium falciparum (HB3) proliferation (AID 743347; call rule not given here); conditions: P. falciparum HB3 in erythrocytes, SYBR Green DNA, 72 h; at 28.5 µM unless noted
Method in brief: as §1

[3] = High-throughput drug toxicity screening in the BPDCN cell line Gen2.2 (AID 1224824; call rule not given here;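 further: cells exposed to compounds for 48 h before reading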); conditions: Gen2.2 BPDCN cells; at 45.8 µM (top of the series) unless noted
Method in brief: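 Seed 500 exponentially growing Gen2.2 cells/well; add compounds by pin tool; incubate 48 h, 37 °C, 5% CO2; add CellTiter-Glo, 15 min RT; read luminescence. % activity vs DMSO (100%) and bortezomib (0%).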

[4] = High-throughput drug toxicity screening in the BPDCN cell line Cal-1 (AID 1224825; call rule not given here); conditions: Cal-1 BPDCN cell viability, qHTS; at 45.8 µM (top of the series) unless noted
Method in brief: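 Percent activity derived from CellTiter-Glo luminescence, scaling DMSO to 100% and 9.2 uM final bortezomib to 0%. BPDCN Cal-1 cells (500/well, RPMI plus 10% FBS) incubated with compounds 48 hours at 37C before reading.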

[5] = qHTS assay for measurement of the activity of small molecule inhibitors on Zika virus induced Caspase-3 activity in human iPSC derived neural progenitor cells (hNPCs) (AID 1224857); conditions: hNPCs ZIKV-induced caspase-3/7, Caspase-Glo luminescence, 6 h; series mostly up to 45.7 µM; further: nearly all actives have a fitted effect of over 65% in size; further: potency means the concentration at half of the fitted maximal effect
Method in brief: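 Values are percent inhibition of virus-induced caspase-3/7 signal, scaled between uninfected cells and ZIKV-infected cells. Infection used 2 FFU/cell for 6 h after 1 h compound exposure.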

[6] = qHTS assay for measurement of the activity of small molecule inhibitors on Zika virus induced Caspase-3 activity in human astrocytoma cells (AID 1224859); conditions: SNB-19 ZIKV-induced caspase-3/7, luminescence, 6 h; series mostly up to 45.7 µM; further: potency means the concentration at half of the fitted maximal effect
Method in brief: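 Compound added 1 h pre-infection; ZIKV 2 FFU/cell on SNB-19 cells, 6 h, 37 C/5% CO2. Caspase-Glo 3/7 luminescence; values as % inhibition of ZIKV-induced caspase activity.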

[7] = qHTS Screen of the MIPE 4.0 Collection Against Ewings Sarcoma (RDES) (AID 1259252); conditions: RD-ES Ewing sarcoma viability, CellTiter-Glo, 48 h; series mostly up to 45.8 µM; further: nearly all actives have a fitted effect of over 35% in size; further: potency means the concentration at half of the fitted maximal effect
Method in brief: (§2)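 After a 4 h attachment period in RPMI/5% FBS, cells were pin-dosed with test compounds; DMSO served as negative and 9.2 uM bortezomib (final) as positive control. Luminescent CellTiter-Glo signal at 48 h defined viability.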

[8] = qHTS Screen of the MIPE 4.0 Collection Against Ewings Sarcoma (TC71) (AID 1259253); conditions: TC71 Ewing sarcoma viability, CellTiter-Glo, 48 h; series mostly up to 45.8 µM; further: nearly all actives have a fitted effect of over 40% in size; further: potency means the concentration at half of the fitted maximal effect
Method in brief: as §2

[9] = qHTS Screen of the MIPE 4.0 Collection Against Ewings Sarcoma (EW8) (AID 1259255); conditions: EW8 Ewing sarcoma viability, CellTiter-Glo, 48 h; series mostly up to 45.8 µM; further: nearly all actives have a fitted effect of over 35% in size; further: potency means the concentration at half of the fitted maximal effect
Method in brief: as §2

[10] = qHTS assay to identify small molecule inhibitors of chordoma cells - UCH-1 (AID 1259355); conditions: UCH-1 chordoma viability, CellTiter-Glo, 48 h, combination, with auranofin plus four topoisomerase inhibitors; series mostly up to 46.1 µM; further: nearly all actives have a fitted effect of over 55% in size
Method in brief: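 800 cells/well, overnight attach; compounds pinned at 15 concs, then auranofin/camptothecin/doxorubicin/rubitecan/topotecan combo added; 48hr 37 C, 5% CO2; CellTiter-Glo, 30min RT, luminescence.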

[11] = qHTS assay to identify small molecule inhibitors of chordoma cells - UCH-2 (AID 1259356); conditions: UCH-2 chordoma viability, CellTiter-Glo ATP luminescence, 48 h; series mostly up to 46.1 µM
[12] = qHTS Screen of the MIPE 4.0 Collection Against Ewings Sarcoma (TC32) (AID 1259256); conditions: TC32 Ewing sarcoma viability, CellTiter-Glo, 48 h; series mostly up to 45.8 µM; further: nearly all actives have a fitted effect of over 45% in size; further: potency means the concentration at half of the fitted maximal effect
Method in brief: as §2

[13] = P-glycoprotein substrates identified in KB-8-5-11 adenocarcinoma cell line, qHTS therapeutic library screen (AID 1346987); conditions: KB-8-5-11 (P-gp overexpressing) viability, CellTiter-Glo, 72 h; series mostly up to 44.5 µM; further: nearly all actives have a fitted effect of over 65% in size; further: potency means the concentration at half of the fitted maximal effect
Method in brief: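 Luminescence from CellTiter-Glo, read 5 min after addition, quantified survival of KB-8-5-11 (P-gp-overexpressing) cells exposed to compounds for 72 h. AC50 was derived from concentration-response curves.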

[14] = Natriuretic polypeptide receptor (hNpr1) antagonism - Pilot counterscreen GloSensor control cell line (AID 1347045; calls by dose curve); conditions: HEK293 cGMP GloSensor cells, SNP-stimulated luminescence, 20 min; series mostly up to 38.3 µM
Method in brief: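 Cells were first seeded and incubated overnight at 37C, then loaded with 2% GloSensor substrate for 2 h. Compounds were added for 30 min at room temperature, followed by a baseline read, 50 uM SNP and a final read after 20 min.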

Structure (SMILES) | parasite growth, % of control (lower = inhibition) [1] | growth, % of control [2] | cell viability, % of control (lower = more cytotoxic) [3] | viability (% of control) [4] | Potency [5] | Potency [6] | Potency [7] | Potency [8] | Potency [9] | Potency [10] | Potency [11] | Potency [12] | Potency [13] | Potency [14]
NNc1nncc2ccccc12 | 116% | 95.2% | 166% | 104% | inactive | inactive | inactive | inactive | inactive | inactive | inactive | – | – | –
Clc1ccc2c(N3CCN(CCCN4CCN(c5ccnc6cc(Cl)ccc56)CC4)CC3)ccnc2c1 | 21.1% [at 9.64 µM] | 14.1% [at 9.64 µM] | 88.7% [at 23.2 µM] | 112% [at 23.2 µM] | inactive | inactive | inactive | inactive | inactive | – | – | inactive | inactive | –
COc1c2occc2cc2ccc(=O)oc12 | – | – | 109% | 93.5% | inactive | inactive | inactive | – | inactive | inactive | inactive | 3.32 µM (active) | – | –
c1ccc2[nH]c(-c3cscn3)nc2c1 | 33.5% | 9.5% | 245% | 102% | 16.6 µM (active) | 16.6 µM (active) | inactive | inactive | inactive | inactive | inactive | – | – | –
CN(c1nccc(=O)[nH]1)C1CCN(c2nc3ccccc3n2Cc2ccc(F)cc2)CC1 | 23.1% | 17.5% | 107% | 108% | inactive | inactive | 13.2 µM (active) | 18.7 µM (active) | – | inactive | inactive | – | – | –
O=Nc1c(-c2c(O)[nH]c3cc(Br)ccc23)[nH]c2ccccc12 | 3.69% | 1.37% | 1.04% | 1.62% | inactive | inactive | 3.32 µM (active) | 7.43 µM (active) | 4.18 µM (active) | – | – | – | 9.35 µM (active) | –
Cc1cc2cc3c(C)cc(=O)oc3c(C)c2o1 | 91.1% | 76.7% | 16.3% | 8.43% | inactive | inactive | 7.43 µM (active) | 11.8 µM (active) | – | inactive | inactive | 16.6 µM (active) | inactive | –
O=C(O)c1cc(=O)c2c(OCC(O)COc3cccc4oc(C(=O)O)cc(=O)c34)cccc2o1 | 106% | 81% | 106% | 115% | inactive | inactive | inactive | inactive | inactive | inactive | inactive | – | – | –
O=C(NOCC1CC1)c1ccc(F)c(F)c1Nc1ccc(I)cc1Cl | 56.1% | 63.7% | 6.36% | 7.67% | inactive | inactive | 20.9 µM (active) | 20.9 µM (active) | – | – | – | – | 18.4 µM (active) | –
Nc1ncn([C@H]2C[C@H](O)[C@@H](CO)O2)c(=O)n1 | 91.2% | 81.1% | 125% | 47.1% | inactive | inactive | 0.418 µM (active) | 2.35 µM (active) | – | inactive | inactive | – | inactive | –
COc1cc(OC)c(C(=O)CCCN2CCCC2)c(OC)c1 | 38.2% | 75.7% | 165% | 101% | inactive | inactive | inactive | inactive | inactive | inactive | inactive | inactive | – | –
c1cnc2cc3c(cc2n1)C1CNCC3C1 | 52.2% | 68.4% | 95.8% | 97.2% | inactive | inactive | inactive | inactive | inactive | – | – | – | inactive | –
CC1(C)C(=O)N(CCN2CCC(C(=O)c3ccc(F)cc3)CC2)c2ccccc21 | 26.2% | 34.5% | 37.4% | 85.6% | inactive | inactive | inactive | inactive | inactive | – | – | – | inactive | inactive
CC1=C(C)C(=O)C(C(CCCCCC(=O)O)c2ccccc2)=C(C)C1=O (centres undefined) | 46% | 74.4% | 195% | 115% | inactive | inactive | inactive | inactive | inactive | inactive | inactive | inactive | – | –
O=C(OC1C[C@H]2CC[C@@H](C1)[N+]21CCCC1)C(O)(c1ccccc1)c1ccccc1 (some centres undefined) | – | 17.4% | 120% | 99.2% | inactive | inactive | inactive | inactive | inactive | inactive | inactive | inactive | – | –
Cc1cc2c(s1)Nc1ccccc1N=C2N1CCN(C)CC1 | – | – | 199% | 115% | inactive | inactive | inactive | inactive | inactive | inactive | inactive | – | – | –
O=C(O)CCNC(=O)c1ccc(N=Nc2ccc(O)c(C(=O)O)c2)cc1 | 88.5% | 73.4% | 171% | 130% | inactive | inactive | 9.35 µM (active) | 9.35 µM (active) | – | inactive | inactive | – | inactive | –
C[C@H](Cn1cnc2c(N)ncnc21)OCP(=O)(O)O | 107% | 612% | 168% | 130% | inactive | inactive | inactive | inactive | inactive | inactive | inactive | inactive | inactive | –
